Test results reported in PubChem BioAssay AID1159580 (chemical genetic matrix, 2015).
Several values for one entry are separate records, joined by “and”; a condition that tells them apart may be missing. Equal values may be shown once. Out of some 5,500 compounds screened, about 2,000 (36%) were called active. About 18% were inconclusive and are not listed. No stated cut-off is given here; in the data, active means normalized growth mostly below about 0.91 (no sharp cut-off); inconclusive means no clear call, values can overlap the other calls; inactive means mostly above about 0.92. The list shows a part of the results.

Experiment: chemical genetic growth profiling, strain panel (AID 1159580);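 further: tested at 20 µM; growth read once vehicle control cultures reached saturation at 30 °C; 1 = growth at the plate median or of vehicle wells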
Conditions: S. cerevisiae deletion strains, growth OD

Measured: normalized growth

CO[C@H]1C[C@H](O[C@H]2[C@H](C)[C@@H](OC3O[C@H](C)C[C@H](N(C)C)[C@H]3OC(C)=O)[C@@H](C)C[C@]3(CO3)C(=O)[C@H](C)[C@@H](OC(C)=O)[C@@H](C)[C@@H](C)OC(=O)[C@@H]2C)O[C@@H](C)[C@@H]1OC(C)=O (some centres undefined)
inactive: locus YAL021C, strain ccr4, stronger effect = lower value 0.998 | locus YAL026C, strain drs2, stronger effect = lower value 1.01 | locus YAL030W, strain snc1, stronger effect = lower value 0.989 | locus YBL061C, strain skt5, stronger effect = lower value 1 | locus YBR009C, strain hhf1, stronger effect = lower value 0.997 | locus YBR021W, strain FUR4, stronger effect = lower value 0.996 | locus YBR023C, strain chs3, stronger effect = lower value 0.996 | locus YBR171W, strain sec66, stronger effect = lower value 1.01 | locus YBR229C, strain ROT2, stronger effect = lower value 1.01 | locus YBR231C, strain swc5, stronger effect = lower value 0.996 | locus YBR279W, strain paf1, stronger effect = lower value 1 | locus YCL011C, strain gbp2, stronger effect = lower value 1.01 | locus YCL016C, strain dcc1, stronger effect = lower value 1 | locus YCL029C, strain bik1, stronger effect = lower value 0.997 | locus YCL061C, strain MRC1, stronger effect = lower value 0.992 | locus YCL069W, strain vba3, stronger effect = lower value 0.994 | locus YCR088W, strain abp1, stronger effect = lower value 0.994 | locus YDL005C, strain med2, stronger effect = lower value 0.985 | locus YDL035C, strain GPR1, stronger effect = lower value 1.01 | locus YDL040C, strain nat1, stronger effect = lower value 0.998 | locus YDL074C, strain BRE1, stronger effect = lower value 1 | locus YDL101C, strain DUN1, stronger effect = lower value 1.01 | locus YDL134C, strain PPH21, stronger effect = lower value 1 | locus YDL185W, strain tfp1, stronger effect = lower value 0.981 | locus YDL192W, strain arf1, stronger effect = lower value 0.989 | locus YDR001C, strain nth1, stronger effect = lower value 0.992 | locus YDR069C, strain doa4, stronger effect = lower value 0.998 | locus YDR101C, strain arx1, stronger effect = lower value 1.01 | locus YDR137W, strain rgp1, stronger effect = lower value 1 | locus YDR159W, strain sac3, stronger effect = lower value 0.997 | locus YDR162C, strain NBP2, stronger effect = lower value 1 | locus YDR195W, strain ref2 1 | locus YDR297W, strain sur2, stronger effect = lower value 0.991 | locus YDR318W, strain mcm21, stronger effect = lower value 0.993 | locus YDR334W, strain swr1, stronger effect = lower value 1 | locus YDR335W, strain msn5, stronger effect = lower value 0.998 | locus YDR388W, stronger effect = lower value 0.979 | locus YDR392W, strain spt3, stronger effect = lower value 0.996 | locus YDR502C, strain sam2, stronger effect = lower value 0.977 | locus YEL003W, strain gim4, stronger effect = lower value 1 | locus YEL037C, strain rad23, stronger effect = lower value 0.998 | locus YEL061C, strain CIN8 (second series), stronger effect = lower value 1 | locus YEL061C, strain CIN8, stronger effect = lower value 1.01 | locus YER015W, strain faa2, stronger effect = lower value 0.998 | locus YER016W, strain bim1, stronger effect = lower value 0.997 | locus YER110C, stronger effect = lower value 0.988 | locus YER111C, strain swi4, stronger effect = lower value 1.01 | locus YER155C, strain BEM2 (second series), stronger effect = lower value 0.994 | locus YER155C, strain BEM2, stronger effect = lower value 1.01 | locus YER167W, strain BCK2, stronger effect = lower value 1 | locus YFR010W, strain ubp6, stronger effect = lower value 1.01 | locus YGL078C, strain dbp3, stronger effect = lower value 0.984 | locus YGL086W, strain mad1, stronger effect = lower value 1 | locus YGL167C, strain pmr1, stronger effect = lower value 0.996 | locus YGL173C, strain kem1, stronger effect = lower value 1.01 | locus YGL227W, strain vid30, stronger effect = lower value 1.02 | locus YGL240W, strain doc1, stronger effect = lower value 1.01 | locus YGL248W, strain PDE1, stronger effect = lower value 1.01 | locus YGL253W, strain hxk2, stronger effect = lower value 0.991 | locus YGR078C, strain PAC10, stronger effect = lower value 1.01 | locus YGR135W, strain pre9, stronger effect = lower value 0.986 | locus YGR252W, strain gcn5, stronger effect = lower value 0.933 | locus YHR013C, strain ard1, stronger effect = lower value 0.986 | locus YHR027C, strain rpn1, stronger effect = lower value 0.995 | locus YHR030C, strain SLT2, stronger effect = lower value 1.01 and 0.973 | locus YHR079C, strain IRE1 (second series), stronger effect = lower value 0.992 | locus YHR079C, strain IRE1, stronger effect = lower value 0.987 | locus YHR094C, strain hxt1, stronger effect = lower value 0.988 | locus YHR129C, strain ARP1, stronger effect = lower value 1.01 | locus YHR142W, strain chs7, stronger effect = lower value 1.01 | locus YHR200W, strain rpn10, stronger effect = lower value 0.992 | locus YIL066C, strain RNR3, stronger effect = lower value 1.01 | locus YIL073C, strain SPO22, stronger effect = lower value 1 | locus YIL125W, strain kgd1, stronger effect = lower value 0.988 | locus YIR030C, strain dcg1, stronger effect = lower value 1 | locus YJL092W, strain hpr5, stronger effect = lower value 1 | locus YJL095W, strain BCK1 (second series), stronger effect = lower value 0.99 | locus YJL095W, strain BCK1, stronger effect = lower value 1.01 and 0.973 | locus YJL115W, strain asf1, stronger effect = lower value 1.02 | locus YJL129C, strain trk1, stronger effect = lower value 0.979 | locus YJL134W, strain LCB3, stronger effect = lower value 1 | locus YJL154C, strain vps35, stronger effect = lower value 0.987 | locus YJL164C, strain tpk1, stronger effect = lower value 1 | locus YJL166W, strain qcr8, stronger effect = lower value 1 | locus YJL168C, strain set2, stronger effect = lower value 0.994 | locus YJL187C, strain SWE1 (second series), stronger effect = lower value 1.01 | locus YJL187C, strain SWE1, stronger effect = lower value 1 | locus YJR043C, strain POL32, stronger effect = lower value 0.986 | locus YJR066W, strain TOR1, stronger effect = lower value 0.955
